Results on 66 sequences are retold here after PubChem BioAssay AID1159506 (National Center for Advancing Translational Sciences (NCATS), 2015).

Whole data set: some 59,000 sequences, median the read-out near -0.00055, cut for the lowest 2% near -2. This excerpt belongs to a sample that is enriched for the lowest values.

This test can be described thus: Identification of proteins required for the processing of the EWS-FLI1 nascent transcript.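 Note: robust z of luciferase light less the median z of siRNAs with the same seed.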 Conditions: TC32 Ewing sarcoma NR0B1-luc vs CMV-luc (EWS-FLI1 target promoter against control promoter), 48 h; screened at 20 nM (by protocol). Put shortly: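 Genome-wide siRNA screen (Ambion v4.1, three siRNAs per gene, 20 nM final, RNAiMax) in Ewing sarcoma TC32 cells carrying NR0B1-promoter or CMV-promoter luciferase; OneGlo luciferase read 48 h post-transfection. Data normalized, z-score-MAD transformed and seed-adjusted.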
Consider UUGUUUGCAGGUUCUACUU against DDX19B, for which the seed-corrected z-score is -0.121.

Sequence UUUUUGAACAUGGUAACAG against RPL31P7 returned a seed-corrected z-score of 1.16.

Take UUUCUUAUCUCUGUUGUUC against CRCP: the seed-corrected z-score came out at 0.4.

UUCUCAAACACCUUCUUCC against QTRT1: the seed-corrected z-score is -0.0367.

UGGUGUAACUUCAACAUCG against ATP13A4 returned a seed-corrected z-score of -2.09.

UUUGUCUCUGCGGAGGUUC against EIF3D came in with a seed-corrected z-score of -0.479.

AUUCCGACCAUGGUAAAUG against NAAA: the seed-corrected z-score was 0.829.

UGAUAACCCACAUUGAAGG against DEGS1: the seed-corrected z-score is -0.494.

Regarding UAUCUGUGCAGUUAAGAUG against LOC401220, the seed-corrected z-score was -0.155.

For the sequence AUACAGAACAUAGUGGUUG against PSMD3, the seed-corrected z-score came to -1.41.

AACACUUACGCAGUUCUUG against MTCP1: the seed-corrected z-score was found to be 0.193.

Sequence AUGCUUAUAGUUGUUCUUC against POU1F1 gave a seed-corrected z-score of -2.19.

Turning to AAACGUACAUGAUGGGAGC against GPR155, the seed-corrected z-score is -0.807.

Take UGGUUGAUUAGUAAAGCAC against C10orf113: the seed-corrected z-score is -0.339.

With UGAACUCCUUCAAUCCUGC against AHSP, the seed-corrected z-score was 0.888.

UUACUGCUGAAUACAGACU against HRASLS gave a seed-corrected z-score of -2.09.

Consider AAAGUGAUUCCCACAGCUG against CCS, for which the seed-corrected z-score was 1.5.

With UUUUGUGCCUGUGCCCUUG against SBK1, the seed-corrected z-score came to -0.47.

On to UUAAUGAUAGAGACUAGGA against LTC4S, for which the seed-corrected z-score was -0.727.

UUAGGGAUGACGUGGGUGC against GRIN1 had a seed-corrected z-score of -2.06.

In turn, AUAGAAUCUAGGGAAAUAG against HBD returned a seed-corrected z-score of 1.15.

Sequence UUUAUUCUAAACACGUACU against RHBDD3 registered a seed-corrected z-score of -0.246.

Turning to UCGCUAUCCAUAUCAGAGG against GOLGA4, the seed-corrected z-score is 1.24.

In the case of AUCGCUCCCAUAGUUCACC against KRT20, the seed-corrected z-score is -0.0454.

Regarding AUUAGAACUACAGCUCUCG against LOC648999, the seed-corrected z-score was determined as 0.638.

Take UGUAGUAUAUGAUCGACCU against LOC728613: the seed-corrected z-score was -11.7.

Consider UCCGUGAGAACUCAUAAGG against TG, for which the seed-corrected z-score came out at -0.13.

The sequence UUCGUUAGGUUUCCUUUCG against HIVEP2 showed a seed-corrected z-score of -0.393.

Consider ACAUCUGUCAGGGUCAUCG against NOD1, for which the seed-corrected z-score was -0.0205.

UAUUUCGAAAAUAAUCUCC against TMEM18: the seed-corrected z-score was -0.129.

The sequence UGAAGGAUUUGUGACAUAC against ZFP28 came in with a seed-corrected z-score of -0.0712.

Consider UUCUCUUCUUUAGUCAGUG against SKA2P1, for which the seed-corrected z-score is -2.33.

AAAGGAUCUCUCUGUAUUU against SNTN returned a seed-corrected z-score of 1.99.

As for UACUGUCGAACUUUGCCUG against HEPH, the seed-corrected z-score is -1.6.

Take UUGAUUCUCGGGUCUUUGG against FAM71F2: the seed-corrected z-score is -12.6.

UAUUAUUAAAGUGAGAUGG against SNCA: the seed-corrected z-score was 0.375.

As for UCAGCUGAUUCAUUAGAGG against TRIM44, the seed-corrected z-score was -0.356.

UUAGGUAACGGAAACGGGC against LDHC registered a seed-corrected z-score of 0.562.

UACACUUUCAAAAUCUCUC against ZNF845: the seed-corrected z-score came to 0.844.

Turning to UCUGCGACUCCUGUUCUGC against WRBP1, the seed-corrected z-score was 0.0575.

For the sequence AUAGUUGCCGGUGCUCACC against PICK1, the seed-corrected z-score was -3.04.

UAUCAACUCAGUCCUCAGC against HPS6 displayed a seed-corrected z-score of 0.543.

In turn, GAAGCUAUCCCAGCUCUCA against RPL21P131 came in with a seed-corrected z-score of 0.152.

The sequence UAUAUCAUCAAGCGUAACC against TCF20 yielded a seed-corrected z-score of -1.21.

UCCUUUACCGAUUUCAGUU against XRCC3 displayed a seed-corrected z-score of -0.609.

With UUCUCAUCAAGCUGUCUCC against SH3RF2, the seed-corrected z-score amounted to 0.136.

UAUGGUAAUAGUCCUCCAG against FNDC9 gave a seed-corrected z-score of -0.0743.

In turn, AUAGUAAUUCCUGGUAAAG against CYBA displayed a seed-corrected z-score of -3.24.

In turn, AAUUUGCUAAAUCGUAUUC against CLLU1 showed a seed-corrected z-score of -0.521.

On to UCUGUUCUCGGUCAAAGAC against DCAF11, for which the seed-corrected z-score was determined as -0.91.

UGAAUUUCCGGUGCUUGCC against PDGFB: the seed-corrected z-score was -0.605.

Regarding UUUGUGAUAGACUUCUUUC against CFAP126, the seed-corrected z-score was 1.14.

UGAAUAUCAACAGUCCCUC against ZNF731P registered a seed-corrected z-score of 0.959.

Turning to UUGAGGUCAAUUUCGGCUG against H2AFY2, the seed-corrected z-score stood at -0.937.

UUUCGAAUACCAGCUAUCC against KLHL7 gave a seed-corrected z-score of 0.0747.

In turn, UUCCCAUACCCUAUGGUCG against KCNK10 registered a seed-corrected z-score of -0.13.

Regarding AAAGGUUCACCACAUAGCC against SORL1, the seed-corrected z-score is -3.01.

UAUGCGGACCAAGUUGUCU against TMEM72 yielded a seed-corrected z-score of 0.195.

On to UAUUCUUACUGAUCGUUUG against FLI1, for which the seed-corrected z-score was -6.54.

Take UGUUCAAUCUUGGAGCUGG against LRRC8E: the seed-corrected z-score was 1.15.

The sequence UAUUCUAUUGGGUCACUGG against DYDC2 registered a seed-corrected z-score of 0.409.

As for UGAUAUAGGAGUUAGACUG against KRTAP2-2, the seed-corrected z-score stood at 0.0896.

On to UGAUGUACAGCUGAGGACC against ELMO2, for which the seed-corrected z-score is -2.32.

As for UAAGCACGAACAGUUAUAG against USP47, the seed-corrected z-score is 0.264.

The sequence UCCAGGUCUAGAACUUGCG against DACH1 yielded a seed-corrected z-score of -0.158.

AUCUCAUAAAAGAUCAUCC against NUTM1 registered a seed-corrected z-score of -0.0209.
